# This is one part of a sample in which hits are shown more often than they occur.
# YopH inh: blocks Yersinia enterocolitica YopH tyrosine phosphatase; fluorescence Ex485/Em525; inhibition, % (no concentration beside the values); hit rate 0.16% among 140,000; AID 898; in the data active = inhibition above about 50%
# Mtb RmlCD inh: inhibitors of Mycobacterium tuberculosis RmlC and RmlD coupled enzymes | P9WH09+P9WH11 | RmlC+RmlD coupled enzyme assay, percent inhibition; primary screen in compound mixtures | inhibition, % at 3.6 µM | hit rate 0.03% among 160,000; in the data active = inhibition mostly above about 34%, no sharp cut-off
# Target sequence (P9WH09 whole entry, looked up): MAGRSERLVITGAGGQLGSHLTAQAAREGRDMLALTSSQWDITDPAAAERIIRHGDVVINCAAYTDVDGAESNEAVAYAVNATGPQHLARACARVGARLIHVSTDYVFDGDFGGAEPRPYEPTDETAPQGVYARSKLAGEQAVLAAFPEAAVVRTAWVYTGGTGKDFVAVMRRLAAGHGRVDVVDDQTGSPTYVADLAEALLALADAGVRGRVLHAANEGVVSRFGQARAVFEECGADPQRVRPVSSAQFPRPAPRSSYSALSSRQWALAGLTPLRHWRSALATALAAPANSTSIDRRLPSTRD
# Target sequence (P9WH11 whole entry, looked up): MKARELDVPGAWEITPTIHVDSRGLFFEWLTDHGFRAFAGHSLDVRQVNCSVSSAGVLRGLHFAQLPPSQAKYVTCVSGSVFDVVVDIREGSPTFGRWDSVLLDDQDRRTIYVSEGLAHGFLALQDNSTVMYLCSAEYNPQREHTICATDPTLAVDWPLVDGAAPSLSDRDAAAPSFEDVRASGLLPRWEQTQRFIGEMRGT
# * = called active by the depositor; / = not tested or not shown.
SMILES,YopH inh,Mtb RmlCD inh
OCC(CO)(CO)N=Cc1c(O)ccc2ccccc12,-38.9,-6.0
COc1ccc(CN2CCN(Cc3ccon3)CC2CCO)c(C)c1C (configuration not stated),/,14.2
Oc1ccc(-c2nc3c4c(ncn3n2)-c2ccccc2CC42CCCC2)cc1,-18.4,4.5
O=C(CSc1n[nH]c(=O)n1C1CC1)NCc1ccccc1Cl,/,10.7
CC(C)N(C(=O)COc1ccc(Br)cc1Cl)C(C)C,52.4*,30.3
CCN(CCn1cccn1)Cc1c(C(=O)N2C[C@@H](C)O[C@@H](C)C2)nc2ccc(Cl)cn12,/,-9.1
Cc1ccc(/C=N/NC(=O)C(C)Oc2ccccc2[N+](=O)[O-])s1 (configuration not stated),-37.2,-6.6
CC(=O)Nc1ccc2c(c1)nc1n2CCN(C2CCCCC2)C1,/,-2.1
CCCCCCc1nc2ccccc2c(=O)n1NC(=O)c1c(O)c2c(n(CC(C)C)c1=O)CCCC2,4.9,6.8
COc1ccc(N2CSC3=C(C#N)C(c4cc(OC)c(OC)cc4OC)CC(=O)N3C2)c(OC)c1 (configuration not stated),41.6,/
Cc1ccc(S(=O)(=O)Nc2ccc(O)c(Sc3ncn[nH]3)c2)cc1,/,-10.7
O=C(N/N=C/c1cccn1-c1ccc([N+](=O)[O-])cc1)c1cccnc1,/,-1.9
Cc1ccc2c(c1)CCCN2N=O,-21.2,-6.5
C/C(NCCN1CCOCC1)=C(\C#N)C(N)=O,8.2,/
CC1=C(C)C(=O)C(CCCCC#CCCCC#CCO)=C(C)C1=O,64.9*,/
O=C(NC(Cc1c[nH]c2ccccc12)c1nnc2n1CCCCC2)c1ccccc1 (configuration not stated),-22.0,-9.7
CCC(C)C(NS(=O)(=O)c1ccc(C)cc1)C(=O)Oc1ccc2c3c(c(=O)oc2c1)CCC3 (configuration not stated),-34.3,/
Cc1cc(C(=O)OCC(=O)NC2CCS(=O)(=O)C2)c2ccccc2n1 (configuration not stated),/,6.2
CC(C)(C)c1cc(C(=O)Nc2ccccc2)ccn1,-39.0,3.1
Cc1c2c(c(C)n1C)C(C(=O)NC1CCCCC1)N(Cc1ccccc1)C2=O (configuration not stated),/,14.9
Cc1ccc(S(=O)(=O)/N=C2/C=C(Sc3ncn[nH]3)C(=O)c3ccccc32)c(C)c1,101.2*,-12.7
COc1cccc(/C=C/c2nc3c(cnn3-c3ccccc3)c(=O)[nH]2)c1,/,35.4*
O=C1CNC(=O)N1CC(O)Cn1c2ccccc2c2ccccc21 (configuration not stated),/,2.7
CCOc1ccc(-c2nnc3ccc(SCC(=O)Nc4nc5ccc(C)cc5s4)nn23)cc1,-7.4,8.5
Cc1ccc(C)c(S(=O)(=O)Nc2ccc(O)c(Sc3ncn[nH]3)c2)c1,/,-3.2
SMILES,YopH inh,Mtb RmlCD inh
COc1ccc(N2CSC3=C(C#N)C(c4cc(OC)ccc4OC)CC(=O)N3C2)c(OC)c1 (configuration not stated),69.4*,9.1
CCOC(=O)c1sc2nc(CSc3ccccc3)nc(NCCN(C)C)c2c1C,/,2.2
C=CCn1c(-c2cc(OC)c(OC)c(OC)c2)n[nH]c1=S,1.8,6.2
CCn1c(-c2cc(OC)c(OC)c(OC)c2)n[nH]c1=S,95.7*,/
Oc1ccc2ccccc2c1C=NC12CN3CCN(CN(C3)C1)C2,81.5*,6.5
CCOc1ccc(-c2nnc3ccc(SCC(=O)Nc4nc5ccccc5s4)nn23)cc1,65.5*,4.2
CC(=O)[C@H]1[C@@H]2C(=O)N(c3cccc(Cl)c3)C(=O)[C@@H]2[C@H]2c3ccccc3C=CN21,67.0*,-5.7
CSC1=NC(C(Cl)(Cl)Cl)N=C(c2ccccc2)N1 (configuration not stated),/,2.1
CCCn1c2c(c(O)c(C(=O)Nc3nc4ccccc4s3)c1=O)CCCC2,/,1.4
CCN(CC)c1ccc(N=Cc2ccc(N(CC)CC)cc2O)cc1,-17.2,/
CCN(CC)c1ccc(/C=N/Nc2ccccc2)c(O)c1,50.6*,/
COc1ccc(C(=O)c2no[n+]([O-])c2C(=O)c2ccc(OC)cc2)cc1,-7.6,12.6
CC(C)(C)C(=O)[C@@H]1[C@@H]2C(=O)N(Cc3ccccc3)C(=O)[C@@H]2[C@H]2c3ccccc3C=CN12,8.8,28.9
CC(C(=O)N1CCCc2c1c(=O)oc1ccc(O)cc21)N1CCc2ccccc2C1 (configuration not stated),52.5*,8.0
CN(CC(=O)N1CCCc2c1c(=O)oc1ccc(O)cc21)Cc1ccccc1,51.0*,30.4
Nc1ccc(Nc2ccccc2N)cc1,51.0*,-8.9
O=C(CCCCl)Oc1ccc2cc(-c3ccc4ccccc4n3)c(=O)oc2c1,-29.5,/
CCN(CC)c1ccc(/C=N/NC(=O)OC)c(O)c1,1.7,/
CN(Cc1ccccc1)C(=O)COc1ccc(Br)cc1Cl,/,-12.3
COc1ccccc1-c1c(C)nn2c(N3CCN(c4ccccc4OC)CC3)cc(C)nc12,1.6,12.3
O=C(CN1CCN(Cc2cccc(Cl)c2)C1=O)NCc1cccs1,/,0.9
COc1ccc(Nc2ccccc2N)cc1,/,-9.8
COc1ccc(NC(=O)NC23CC4(C)CC(C)(CC(C)(C4)C2)C3)cc1,12.3,-6.7
CCOC(=O)c1sc(Nc2nc3c(OC)cccc3s2)nc1C,-38.4,73.8*
CCCN1CCCc2cc(CN)ccc21,84.2*,9.3
SMILES,YopH inh,Mtb RmlCD inh
C#CCn1c(=O)cc(C)c2ccccc21,/,2.8
Nc1cccc2nsnc12,/,17.7
CCOc1ccccc1N1CSC2=C(C#N)C(c3c(OC)ccc4ccccc34)CC(=O)N2C1 (configuration not stated),89.8*,/
O=C(CCCn1c(=O)[nH]c2cc(Cl)ccc2c1=O)NCCCN1CCCC1=O,-6.4,10.5
COc1ccccc1/C=C/C=N/NC(=O)c1cccs1,/,7.5
CC1=CC(=O)C=C(C)C1=NOc1ccccc1[N+](=O)[O-],-23.8,-2.0
CCc1ccc(-c2cn3nc(-c4ccccc4)cnc3n2)cc1,/,70.3*
Nc1c(NCCC2=CCCCC2)c(=O)[nH]c(=O)n1Cc1ccccc1,-12.6,/
COC1=C(OC)C(=O)C(CCCCCCCCCCO)=C(C)C1=O,/,-0.9
Nc1cc2nsnc2cc1Br,99.6*,-4.2
CCN(CC)c1ccc(/C=N/Nc2cccc(C)c2)c(O)c1,58.4*,-9.8
CCOC(=O)Cc1ncccc1C(=O)Nc1ccc(Oc2ccccc2)cc1,/,22.4
COc1ccccc1-c1c(C)nn2c(N3CCCCCC3)cc(C)nc12,81.3*,2.1
CCOC(=O)c1sc(Nc2ccccc2)nc1C,-18.8,/
Cc1nc2ccccc2c(=O)n1NC(=O)c1c(O)c2c(n(CC(C)C)c1=O)CCCC2,83.6*,43.7
CC(C)CC(C(=O)Oc1ccc2c3c(c(=O)oc2c1)CCC3)N1C(=O)c2ccccc2C1=O (configuration not stated),-7.7,54.5*
COCCn1nnnc1C(C(C)C)N1CCCC(C)C1 (configuration not stated),/,-2.1
CCCCOc1ccccc1NC(=O)CC1SC(=NCC)N(CC)C1=O (configuration not stated),-37.9,4.2
